From PubChem
Shown are actives, neighbours in structure and some others; about 2.8% of the full set was active somewhere.
PAFAH2 FP inh: PAFAH2 (human) inhibition. Q99487. recombinant PAFAH2, FP-rhodamine activity probe, fluorescence polarization. inhibition, % at 3.39 µM. hit rate 0.99% among 340,000;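 active = inhibition above the mean over all tested compounds plus 3 SD, cut at about 30% in these data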;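 also: inhibitors block probe labeling of enzyme so polarization drops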
PAFAH1B3 inh: inhibitors of human PAFAH1B3. inhibition, % at 3.39 µM. hit rate 0.28% among 340,000. recombinant PAFAH1B3, FP-rhodamine probe, fluorescence polarization;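 active = inhibition above the screen-wide average of all tested compounds plus 3 SD, cut at about 25% in these data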
Target sequence (Q15102 whole entry, looked up): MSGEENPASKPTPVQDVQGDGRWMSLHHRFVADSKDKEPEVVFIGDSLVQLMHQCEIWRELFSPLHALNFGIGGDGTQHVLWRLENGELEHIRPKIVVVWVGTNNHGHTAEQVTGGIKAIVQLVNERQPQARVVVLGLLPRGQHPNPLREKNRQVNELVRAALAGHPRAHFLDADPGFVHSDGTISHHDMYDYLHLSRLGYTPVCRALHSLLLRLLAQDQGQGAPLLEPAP
PAFAH1B2 inh: inhibitors of human PAFAH1B2. P68402. recombinant PAFAH1B2, FP-rhodamine activity probe, fluorescence polarization. inhibition, % at 3.39 µM. hit rate 1.2% among 340,000. AID 492953;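 active = inhibition above the mean of all tested compounds plus 3 SD, cut at about 24% in these data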
Target sequence (P68402 whole entry, looked up): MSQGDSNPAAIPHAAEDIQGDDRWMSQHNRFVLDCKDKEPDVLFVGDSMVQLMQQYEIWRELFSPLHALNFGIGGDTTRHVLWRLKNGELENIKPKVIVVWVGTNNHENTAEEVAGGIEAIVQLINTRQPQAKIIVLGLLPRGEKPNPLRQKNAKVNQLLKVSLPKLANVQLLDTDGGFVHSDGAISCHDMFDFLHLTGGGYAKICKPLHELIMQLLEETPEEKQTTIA
DAGLB inhibitor: blocks human DAGLB lipase activity | HEK293T DAGLB membrane lysate, EnzChek fluorogenic substrate | inhibition, % at 5.17 µM | hit rate 0.059% among 340,000 | AID 504411; in the data active = inhibition above about 34%
pPAFAH inh: pPAFAH (human) enzyme inhibition; recombinant pPAFAH, FP-rhodamine probe fluorescence polarization; inhibition, % at 3.39 µM; hit rate 1.5% among 330,000;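 active = inhibition above the mean inhibition across the screen plus 3 SD, cut at about 25% in these data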;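 also: inhibitors block binding of the rhodamine activity-based probe so polarization drops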
HTRA1 inhibitor: inhibitors of human serine peptidase HTRA1; hit rate 0.5% among 340,000; inhibition, % at 5.96 µM; recombinant HTRA1, FP-rhodamine activity-based probe, fluorescence polarization; AID 504803; Q92743; in the data active = inhibition above about 36%
PAFAH2 confirm: confirmation of human PAFAH2 inhibitors. hit rate 65% among 2,300. shares compounds with PAFAH2 FP inh. inhibition, % at 3.39 µM. recombinant PAFAH2, FP-rhodamine activity probe, fluorescence polarization;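 active = mean inhibition over three repeats above a set limit taken from the earlier primary screen, cut at about 30% in these data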;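 also: inhibitor blocks binding of rhodamine activity probe so polarization falls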
Numbers stand for hits; n = inactive; x = not tested or not shown.

SMILES	PAFAH2 FP inh	PAFAH1B3 inh	PAFAH1B2 inh	DAGLB inhibitor	pPAFAH inh	HTRA1 inhibitor	PAFAH2 confirm
O=C(COC(=O)CC1CCCCC1)Nc1c(Cl)cccc1Cl	38	n	n	n	n	n	31
N#Cc1cccc(NC(=O)COC(=O)c2cccc(N3C(=O)c4ccccc4C3=O)c2)c1	67	n	n	n	n	n	79
O=C(COC(=O)c1ccc(Cl)nc1)Nc1ccc2c(c1)OCO2	53.2	n	n	n	n	n	38.8
CCCn1c(C)cc(/C=C(\C#N)C(=O)OCC(=O)Nc2cccc(S(N)(=O)=O)c2)c1C	33.7	n	n	n	n	n	n
N/C(CC(=O)Nc1ccc(F)cc1F)=N\OC(=O)c1cccs1	41	n	n	n	n	n	n
CC(=O)C[C@H](O)CC(=O)[C@@H]1OC(=O)CCCCCc2ccccc21	n	n	n	n	n	n	x
O=C(COC(=O)/C=C/c1ccccc1)Nc1cccc(Oc2ccccc2)c1	35.8	n	n	n	n	n	31.7
O=C(COC(=O)C1=COCCO1)Nc1cc(Cl)c(Cl)cc1Cl	38	n	n	n	n	n	33
COc1ccccc1N1CCN(C(=O)c2ccc3nc(-c4ccco4)c(-c4ccco4)nc3c2)CC1	n	n	n	n	n	n	x
COc1cc2c(cc1OC)-c1cc(N3CCc4ccccc43)nc(=O)n1CC2	52.6	n	n	n	n	n	40.6
CCn1c(=S)[nH]c2scc(-c3cccs3)c2c1=O	n	n	n	n	x	n	x
O=C(COC(=O)c1n[nH]c2ccccc12)NC1CCCCC1	80	n	n	n	n	n	68
CC(NS(=O)(=O)c1ccccc1)C(=O)Nc1ccc2c(c1)OCCO2 (stereo not given)	n	n	n	n	n	n	x
CCCNC(=O)COC(=O)c1ccc(OCC(=O)Nc2ccccc2OC)c(OC)c1	51.4	n	n	n	n	n	44.8
COc1ccc(C(=O)O/N=C(\C)c2nccs2)cc1	67.0	n	n	n	n	n	59.6
Cc1ccsc1C(=O)OCC(=O)Nc1c(Cl)cccc1C(F)(F)F	31.1	n	n	n	n	n	30.0
Cc1ccc(N(C)C(=O)N2CCN(S(=O)(=O)c3ccc(C)cc3)CC2)cc1	n	n	n	n	n	n	x
O=C(COC(=O)/C=C/c1cccs1)Nc1cccc(S(=O)(=O)N2CCCC2)c1	64	n	n	n	n	n	57
Clc1ccc2c(NCc3ccccn3)ccnc2c1	n	n	n	n	n	n	x
COc1cc(C(=O)NCC2CCCO2)ccc1OCc1ccccc1Cl (stereo not given)	n	n	n	n	n	n	x
O=C(COC(=O)c1ccc(CO)cc1)Nc1ccc(OC(F)F)cc1	81.5	n	n	n	n	n	74.2
COc1ccc(/C=C/C(=O)OCC(=O)Nc2c(C)cccc2C)cc1	63.2	n	n	n	n	n	65.2
Cc1c(Cl)cccc1NC(=S)N(CCN(C)C)C(C)c1ccco1 (stereo not given)	n	n	n	n	n	n	x
C[C@@H]1O[C@@H](O[C@H]2[C@H](O)[C@@H](O)[C@H](Oc3c(-c4ccc(O)cc4)oc4cc(O)cc(O)c4c3=O)O[C@@H]2CO)[C@H](O)[C@H](O)[C@H]1O	n	n	n	n	n	n	x
N/C(Cc1ccc(Cl)cc1Cl)=N\OC(=O)c1cccs1	88	n	n	n	n	n	84
SMILES	PAFAH2 FP inh	PAFAH1B3 inh	PAFAH1B2 inh	DAGLB inhibitor	pPAFAH inh	HTRA1 inhibitor	PAFAH2 confirm
c1ccc2c(-c3ccc(OCCN4CCCCC4)cc3)c(-c3ccsc3)sc2c1	n	n	n	n	n	n	x
Cc1ccccc1/C=N/Nc1nc2ccccc2[nH]1	n	n	n	n	n	n	x
C[C@H]1CN([C@@H](C)CO)C(=O)CCCn2nncc2CO[C@H]1CN(C)S(=O)(=O)c1ccc(C#N)cc1	x	x	x	n	x	n	x
Cc1ccc(C(=O)NC2CC(C)(C)NC(C)(C)C2)cc1Cl	n	n	n	n	n	n	x
Cc1cc(C(=O)COC(=O)c2ccc(O)cc2)c(C)n1CC(F)(F)F	31	n	n	n	n	n	n
COCc1cc(C)nc(OCC(=O)N/N=C/c2ccc(-c3cc([N+](=O)[O-])ccc3C)o2)c1C#N	n	n	n	n	n	n	x
COc1ccccc1NC(=O)COc1ccc(C(=O)OCC(=O)NC(C)(C)C)cc1OC	81.0	n	n	n	n	n	82.6
CCNC(=O)COC(=O)c1ccc(-n2nc(C)cc2C)cc1	n	n	n	n	n	n	x
CC(NC(=O)CN(c1ccc(Cl)cc1)S(C)(=O)=O)c1ccccc1 (stereo not given)	n	n	n	n	n	n	x
O=C(COC(=O)C1CC2C=CC1C2)NCc1ccccc1Cl (stereo not given)	45	n	n	n	n	n	44
Cc1cc(C)cc(NC(=O)CSc2nc3c(c(=O)[nH]2)CN(Cc2ccc(F)cc2)CC3)c1	30.7	n	n	n	n	n	n
COC(=O)c1ccc(C(=O)OC)c(NC(=O)COc2ccccc2OC)c1	n	n	n	n	n	n	x
Cc1ccc(C)c(NC(=O)CN(C)C(=O)c2ccccc2OCc2ccccc2Cl)c1	n	n	n	n	n	n	x
O=C(COC(=O)c1ccc(O)cc1)Nc1cccc(S(=O)(=O)N2CCCCC2)c1	52	n	n	n	n	n	55
COc1ccccc1CNC(=O)COC(=O)c1ccc(C)s1	75	n	n	n	n	n	62
COc1ccc(-n2c(C)cc(C(=O)Cn3nnc4ccccc4c3=O)c2C)cc1	72.6	n	n	n	n	n	n
Cc1ccc(F)cc1NC(=O)CCNC(=O)c1ccc([N+](=O)[O-])cc1	n	n	n	n	n	n	x
CCOc1ccccc1OCC(=O)Nc1cc(C)on1	n	n	n	n	n	n	x
CSc1nc(N2CCOCC2)nc2ccc(C)cc12	n	n	n	n	n	n	x
CC(C)(C)C(=O)OC/C(N)=N/OC(=O)c1ccc(Cl)cc1	85.2	n	n	n	n	n	64.6
COC(=O)[C@H](C)NC(=O)Nc1ccc(S(N)(=O)=O)cc1	n	n	n	n	n	n	x
O=c1[nH]nc(CNc2ccc(C(F)(F)F)cc2)c2ccccc12	50	n	n	n	n	n	34
O=C(COC(=O)c1ccc2ncsc2c1)Nc1ccccc1Cl	59.4	n	n	n	n	n	44.3
O=C(COC(=O)c1ccc(Cl)s1)c1cc2ccccc2o1	38	n	n	n	n	n	n
Cc1c(Cl)cnc(NC(=O)COC(=O)C2CC2)c1Cl	43.5	n	n	n	n	n	n
CCc1ccc(/C=C2\Oc3c(ccc(O)c3CN3CCN(CCO)CC3)C2=O)cc1	58.2	n	n	n	n	n	39.0
